Drawing on PubChem BioAssay, this text covers growth inhibition, inhibition and outcome for 21 compounds.

A number with no mark means an inactive call. For part of these data: Measured potencies and affinities stand elsewhere. Calls of active or inactive are those of the source. Unless noted, no rule for the calls is given here.

Experiment [1] in a line: antimalarial activity against Dd2 strain (AID 2302;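 active = growth inhibition above 50% at the single 2 µM test dose, taken to imply half-maximal potency below 2 µM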;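 also: 0% = DMSO untreated growth and 100% = chloroquine plus artemisinin killed control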). Conditions: P. falciparum Dd2 in RBCs, LDH growth readout, 72 h; at 2 µM; stronger effect = higher value.
Experiment [2] is described as follows: human hepatoma cell viability loss – ATP luminescence, cytotoxicity control for P. falciparum antimalarial project, primary screen (AID 2303;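 active = inhibition above 50%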;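 also: 0% = DMSO wells and 100% = digitonin-killed cells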). To be noted: HepG2 viability, 24-48 h, at 10 µM, stronger effect = higher value.
In experiment [3] the target is L-lactate dehydrogenase (Plasmodium falciparum (isolate CDC / Honduras)) (UniProt Q27743). The experiment can be described thus: PfLDH activity inhibition – cell lysate, 3D7 strain, counter-screen for P. falciparum growth inhibition project (AID 2304).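 Also: 0% = vehicle and 100% = reference inhibitor.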 To be noted: P. falciparum 3D7 crude extract, LDH APAD/NBT absorbance; at 2 µM; stronger effect = higher value. A general note: A counterscreen serves to expose hits that act by an unwanted route or on another target.

A short description of experiment [4]: inhibition of 3D7 malaria parasite growth – strain 3D7 (AID 2306).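 Also: 0% = DMSO wells and 100% = chloroquine plus artemisinin control wells.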 To be noted: P. falciparum 3D7 erythrocytic growth, LDH absorbance, 72 h; at 2 µM; stronger effect = higher value.
Experiment [5] addresses Calcium-dependent protein kinase 1 (Plasmodium falciparum (isolate 3D7)) (UniProt P62344). The experiment can be described thus: PfCDPK1 kinase inhibitors, biochemical, TCAMS library (AID 1159585; cut-off not given, nearly all actives have IC50 up to about 0.98 µM;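 also: inhibitors leave more ATP so luminescence rises with inhibition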). To be noted: recombinant PfCDPK1, Kinase-Glo ATP depletion luminescence.
Experiment [6] deals with Plasmodium falciparum protein kinase 6 (PK6, PF3D7_1337100) (UniProt Q8IDW1). Description: PfPK6 kinase inhibitors, biochemical, TCAMS library (AID 1159586). To be noted: recombinant PfPK6, Kinase-Glo ATP depletion luminescence. (In general: Kinase-Glo measures the ATP left after a reaction by luminescence.)
Experiment [7] concerns the target Protein kinase 7 (PK7), Plasmodium falciparum 3D7 (PF3D7_0213400) (UniProt Q7YTF7). Description: inhibition of Plasmodium PK7 catalytic activity – biochemical, TCAMS antimalarial set, Kinase-Glo luminescence (AID 1159587). To be noted: recombinant PfPK7, Kinase-Glo ATP depletion luminescence.
Experiment [8] addresses Calcium-dependent protein kinase 4 (Plasmodium falciparum (isolate 3D7)) (UniProt Q8IBS5). The experiment can be described thus: PfCDPK4 kinase inhibitors, biochemical, TCAMS library (AID 1159588; cut-off not given, nearly all actives have IC50 up to about 0.91 µM). Conditions: recombinant PfCDPK4, Kinase-Glo ATP depletion luminescence.

Plasmodium falciparum protein kinase 6 (PK6, PF3D7_1337100), sequence (Q8IDW1 1-305): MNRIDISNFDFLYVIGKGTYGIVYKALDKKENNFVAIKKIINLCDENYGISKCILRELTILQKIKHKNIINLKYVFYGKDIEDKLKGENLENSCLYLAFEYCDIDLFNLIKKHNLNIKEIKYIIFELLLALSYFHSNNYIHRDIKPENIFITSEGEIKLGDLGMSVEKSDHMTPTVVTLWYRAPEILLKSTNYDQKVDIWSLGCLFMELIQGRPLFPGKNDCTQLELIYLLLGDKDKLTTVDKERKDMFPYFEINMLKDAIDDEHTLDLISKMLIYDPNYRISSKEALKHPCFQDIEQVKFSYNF
L-lactate dehydrogenase (Plasmodium falciparum (isolate CDC / Honduras)), sequence (Q27743 whole entry, looked up): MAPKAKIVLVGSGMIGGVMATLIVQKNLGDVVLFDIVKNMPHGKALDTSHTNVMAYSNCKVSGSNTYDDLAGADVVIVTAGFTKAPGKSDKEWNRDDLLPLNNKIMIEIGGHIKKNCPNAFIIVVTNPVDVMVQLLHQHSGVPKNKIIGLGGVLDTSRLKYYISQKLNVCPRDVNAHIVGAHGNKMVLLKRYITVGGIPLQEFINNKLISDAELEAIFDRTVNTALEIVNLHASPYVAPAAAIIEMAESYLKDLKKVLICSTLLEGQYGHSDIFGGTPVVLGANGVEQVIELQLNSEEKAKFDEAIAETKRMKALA
Calcium-dependent protein kinase 1 (Plasmodium falciparum (isolate 3D7)), sequence (P62344 whole entry, looked up): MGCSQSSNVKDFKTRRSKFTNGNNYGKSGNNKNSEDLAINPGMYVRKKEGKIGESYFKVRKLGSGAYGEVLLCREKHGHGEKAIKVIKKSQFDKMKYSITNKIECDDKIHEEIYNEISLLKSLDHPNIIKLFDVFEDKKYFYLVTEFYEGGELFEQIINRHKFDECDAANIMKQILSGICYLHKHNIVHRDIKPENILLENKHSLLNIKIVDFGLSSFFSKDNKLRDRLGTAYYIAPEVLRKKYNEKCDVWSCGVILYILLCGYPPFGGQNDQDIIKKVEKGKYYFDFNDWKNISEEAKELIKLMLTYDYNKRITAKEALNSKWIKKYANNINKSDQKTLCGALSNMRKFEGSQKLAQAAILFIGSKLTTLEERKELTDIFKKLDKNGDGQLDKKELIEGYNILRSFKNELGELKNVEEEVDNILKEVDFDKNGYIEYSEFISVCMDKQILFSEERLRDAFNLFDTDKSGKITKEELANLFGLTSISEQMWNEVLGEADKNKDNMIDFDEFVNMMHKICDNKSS
Calcium-dependent protein kinase 4 (Plasmodium falciparum (isolate 3D7)), sequence (Q8IBS5 whole entry, looked up): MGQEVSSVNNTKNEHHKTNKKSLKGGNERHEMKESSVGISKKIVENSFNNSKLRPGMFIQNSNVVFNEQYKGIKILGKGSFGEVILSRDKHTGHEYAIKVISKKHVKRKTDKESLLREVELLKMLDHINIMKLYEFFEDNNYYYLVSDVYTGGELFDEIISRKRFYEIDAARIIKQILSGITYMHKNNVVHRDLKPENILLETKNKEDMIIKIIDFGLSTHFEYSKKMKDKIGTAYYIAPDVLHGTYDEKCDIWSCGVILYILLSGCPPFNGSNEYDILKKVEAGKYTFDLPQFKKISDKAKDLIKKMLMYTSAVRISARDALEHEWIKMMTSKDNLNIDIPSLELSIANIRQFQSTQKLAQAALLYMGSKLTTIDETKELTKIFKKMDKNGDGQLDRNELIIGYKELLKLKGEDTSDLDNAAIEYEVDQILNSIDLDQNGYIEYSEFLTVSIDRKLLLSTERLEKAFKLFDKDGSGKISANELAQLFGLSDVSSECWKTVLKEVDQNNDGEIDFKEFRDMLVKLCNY
Protein kinase 7 (PK7), Plasmodium falciparum 3D7 (PF3D7_0213400), sequence (Q7YTF7 1-343): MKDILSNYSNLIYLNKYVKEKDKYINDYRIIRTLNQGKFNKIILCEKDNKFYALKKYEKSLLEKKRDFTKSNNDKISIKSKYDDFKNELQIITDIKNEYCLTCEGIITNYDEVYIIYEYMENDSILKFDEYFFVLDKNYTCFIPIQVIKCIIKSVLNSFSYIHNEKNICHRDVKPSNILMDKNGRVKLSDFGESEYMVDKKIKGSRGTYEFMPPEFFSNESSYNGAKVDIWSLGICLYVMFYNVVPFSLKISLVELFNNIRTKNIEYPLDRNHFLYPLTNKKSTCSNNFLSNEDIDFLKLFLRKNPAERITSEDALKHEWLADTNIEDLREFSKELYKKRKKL

The term inhibition denotes the drop in the measured response relative to a control, in per cent. `CN1CCCC1CCOc1ccc2c(c1)N(C(=O)Nc1cc(Br)cc(C(F)(F)F)c1)CC2` (stereo not drawn): the figures for the growth inhibition in experiment [1] and in experiment [4] were 97% (active) and 102% (active), respectively. The inhibition is 13% in experiment [2] and -6% in experiment [3]. In addition, the result in experiment [5], in experiment [6], in experiment [7] and in experiment [8] was inactive.

As to `CCN1CCN(c2cc(C)c3cc(NC(=O)c4cncc(Br)c4)ccc3n2)CC1`, the growth inhibition was 63% (active) in experiment [1] and 97% (active) in experiment [4]. Further, the inhibition in experiment [2] and in experiment [3] was 3% throughout. Besides, the outcome in experiment [5], in experiment [6], in experiment [7] and in experiment [8] was inactive.

For `Cc1[nH]c(C)c(-c2ccc(-c3cccc(OC(F)(F)F)c3)nc2)c(=O)c1Cl`, the results for the growth inhibition in experiment [1] and in experiment [4] were 97% (active) and 98% (active), respectively. For the same compound, the inhibition is 30% in experiment [2] and -2% in experiment [3]. The outcome in experiment [5], in experiment [6], in experiment [7] and in experiment [8] was inactive.

`N#Cc1ccc(NC(=NC2CCCc3ccccc32)Nc2ccc(-c3ccccc3)cc2)c(O)c1` (stereo not drawn): the growth inhibition is 98% (active) in experiment [1] and 99% (active) in experiment [4]. Moreover, the inhibition was 0% in experiment [2] and 3% in experiment [3]. Also, the result in experiment [5], in experiment [6], in experiment [7] and in experiment [8] was inactive.

For the compound `Cc1ccc2[nH]c(-c3ccc(C(=O)NC4CCN(Cc5ccccc5)CC4)cc3)nc2c1C`, the growth inhibition was 46% in experiment [1] and 102% (active) in experiment [4]. In addition, the inhibition is 22% in experiment [2] and -2% in experiment [3]. Further, the outcome in experiment [5], in experiment [6], in experiment [7] and in experiment [8] was inactive.

Turning to `CCCCN(CCCC)CCCCNc1c2ccc(Cl)cc2nc2ccc(OC)cc12`, the figures for the growth inhibition in experiment [1] and in experiment [4] were 96% (active) and 101% (active), respectively. Besides, the inhibition was 68% (active) in experiment [2] and 2% in experiment [3]. Moreover, the result in experiment [5], in experiment [6], in experiment [7] and in experiment [8] was inactive.

`CCC(CC)n1c(COC)cc2c3c(N)nc(N)nc3ccc21`: the growth inhibition was 0% in experiment [1] and 95% (active) in experiment [4]. Moreover, the inhibition is 71% (active) in experiment [2] and -4% in experiment [3]. For the same compound, the result in experiment [5], in experiment [6], in experiment [7] and in experiment [8] was inactive.

Regarding `CCOC(=O)c1cn(CC)c2cc(F)c(OC3C[C@@H]4CC[C@@]3(C)C4(C)C)cc2c1=O` (stereo partly drawn), the growth inhibition was 70% (active) in experiment [1] and 91% (active) in experiment [4]. The inhibition in experiment [2] was -7%; in experiment [3], -1%. In addition, the result in experiment [5], in experiment [6], in experiment [7] and in experiment [8] was inactive.

Consider `CCCCc1ccc2[nH]cc(C(=O)OCC)c(=O)c2c1`, for which the growth inhibition was 96% (active) in experiment [1] and 95% (active) in experiment [4]. Besides, the inhibition in experiment [2] was 3%; in experiment [3] it was 5%. Further, the result in experiment [5], in experiment [6], in experiment [7] and in experiment [8] was inactive.

`COc1ccc(Nc2nccc(NCC(O)c3ccc(C(F)(F)F)cc3)n2)cc1` (stereo not drawn): the growth inhibition in experiment [1] was 54% (active); in experiment [4], 98% (active). The figures for the inhibition in experiment [2] and in experiment [3] were 6% and -1%, respectively. Further, the outcome in experiment [5], in experiment [6], in experiment [7] and in experiment [8] was inactive.

`COc1ccc2nccc([C@@H](O)CN3CCC(NCc4nc5c(C#N)cccc5[nH]4)CC3)c2c1`: the growth inhibition in experiment [1] was 9%; in experiment [4], 96% (active). The results for the inhibition in experiment [2] and in experiment [3] were -3% and -5%, respectively. In addition, the outcome in experiment [5], in experiment [6], in experiment [7] and in experiment [8] was inactive.

As for `O=C(C=Cc1ccc(Cl)c(Cl)c1)NCCCCCN1CCC(CCCNC(=O)[C@@H]2C[C@H]2c2ccccc2)CC1`, the growth inhibition in experiment [1] is 12%; in experiment [4] it was 95% (active). Besides, the inhibition in experiment [2] is 45%; in experiment [3], -1%. Also, the result in experiment [5], in experiment [6], in experiment [7] and in experiment [8] was inactive.

On to `Cc1c(Cc2ccccc2)c(=O)oc2c(C)c3c(cc12)CN(CC(C)c1ccccc1)CO3` (stereo not drawn), for which the growth inhibition in experiment [1] and in experiment [4] was 98% (active) in each case. Further, the inhibition is 1% in experiment [2] and -1% in experiment [3]. Moreover, the outcome in experiment [5], in experiment [6], in experiment [7] and in experiment [8] was inactive.

Regarding `CCCCNC(=O)[C@H](Cc1ccccc1)NC(=O)c1ccc(O)c(-c2ccc(Cl)c(Cl)c2)c1`, the growth inhibition was 97% (active) in experiment [1] and 98% (active) in experiment [4]. Besides, the inhibition is -8% in experiment [2] and 3% in experiment [3]. The result in experiment [5], in experiment [6], in experiment [7] and in experiment [8] was inactive.

In the case of `Cc1ccc2nc(/N=C(\N)NC(=O)NC3CCCCC3)nc(C)c2c1`, the values for the growth inhibition in experiment [1] and in experiment [4] were 94% (active) and 99% (active), respectively. Also, the values for the inhibition in experiment [2] and in experiment [3] were 8% and 0%, respectively. For the same compound, the outcome in experiment [5], in experiment [6], in experiment [7] and in experiment [8] was inactive.

As to `COc1cccc(OC)c1C(=O)Nc1cccc(-c2nn3ccccc3c2-c2ccnc(Nc3cccc(F)c3)n2)c1`, the figures for the growth inhibition in experiment [1] and in experiment [4] were 38% and 95% (active), respectively. The inhibition was 3% in experiment [2] and 8% in experiment [3]. Besides, the outcome in experiment [5], in experiment [6], in experiment [7] and in experiment [8] was inactive.

Regarding `O=C(NCC1CCC(CNCCCc2ccccc2)CC1)Nc1ccc(Cl)c(Cl)c1` (stereo not drawn), the results for the growth inhibition in experiment [1] and in experiment [4] were 2% and 99% (active), respectively. The inhibition was 26% in experiment [2] and -6% in experiment [3]. The outcome in experiment [5], in experiment [6], in experiment [7] and in experiment [8] was inactive.

In the case of `COc1cccc(CNC(=O)c2ccnc(-c3ccc(CNCCOc4ccccc4)cc3)c2)c1`, the values for the growth inhibition in experiment [1] and in experiment [4] were 10% and 83% (active), respectively. Further, the results for the inhibition in experiment [2] and in experiment [3] were 23% and -4%, respectively. The result in experiment [5], in experiment [6], in experiment [7] and in experiment [8] was inactive.

As to `O=C(/C=C/c1ccc(Cl)c(Cl)c1)NCCCCCN1CCC(CCNC(=O)C2(c3ccc(Cl)cc3)CC2)CC1`, the growth inhibition in experiment [1] is 16%; in experiment [4], 91% (active). Also, the inhibition in experiment [2] is 96% (active); in experiment [3] it was -3%. Also, the outcome in experiment [5], in experiment [6], in experiment [7] and in experiment [8] was inactive.

As to `Cn1cncc1CCCN(Cc1ccc(-c2ccc(C(F)(F)F)cc2)cc1)C(=O)Cn1c(CCc2cccc(F)c2F)cc(=O)c2cccnc21`, the growth inhibition in experiment [1] was 59% (active); in experiment [4], 85% (active). Further, the inhibition in experiment [2] is 17%; in experiment [3], -2%. The result in experiment [5], in experiment [6], in experiment [7] and in experiment [8] was inactive.

As to `CN1Cc2ccc(NS(=O)(=O)c3ccc(-c4ccoc4)cc3)cc2C1`, the growth inhibition is 2% in experiment [1] and 97% (active) in experiment [4]. The inhibition in experiment [2] was -3%; in experiment [3] it was -2%. The outcome in experiment [5], in experiment [6], in experiment [7] and in experiment [8] was inactive.
